Results from the supplement of paper PMC6992640.
Counter-ions that a name gives are not always drawn. ± gives the standard deviation of the averaged measurements.

Tests used:
Test in all cases: cell viability (% of vehicle); higher = less cytotoxic
HCI01 [1] = cells of a triple-negative basal-like breast cancer xenograft; settings: 1 µM; 72 h
UCD52 [2] = cells of a triple-negative basal-like breast cancer xenograft; settings: 1 µM; 72 h
WHIM2 [3] = cells of a triple-negative basal-like breast cancer xenograft; settings: 1 µM; 72 h
WHIM30 [4] = cells of a triple-negative basal-like breast cancer xenograft; settings: 1 µM; 72 h
HCI01 [5] = settings: 10 µM; 72 h
HCI03 = cells of an ER-positive luminal breast cancer xenograft; settings: 10 µM; 72 h
HCI09 = cells of a triple-negative luminal androgen receptor type breast cancer xenograft; settings: 10 µM; 72 h
HCI11 = cells of an ER-positive luminal breast cancer xenograft; settings: 10 µM; 72 h
HCI13 = cells of an ER-positive luminal breast cancer xenograft; settings: 10 µM; 72 h
HCI16 = cells of a triple-negative basal-like breast cancer xenograft; settings: 10 µM; 72 h
UCD52 [6] = settings: 10 µM; 72 h
WHIM2 [7] = settings: 10 µM; 72 h
WHIM30 [8] = settings: 10 µM; 72 h

Structure (SMILES) | cell viability (HCI01 [1]) | cell viability (UCD52 [2]) | cell viability (WHIM2 [3]) | cell viability (WHIM30 [4]) | cell viability (HCI01 [5]) | cell viability (HCI03) | cell viability (HCI09) | cell viability (HCI11) | cell viability (HCI13) | cell viability (HCI16) | cell viability (UCD52 [6]) | cell viability (WHIM2 [7]) | cell viability (WHIM30 [8])
COc1cc2c(Oc3ccc4[nH]c(C)cc4c3F)ncnc2cc1OCCCN1CCCC1 [Cediranib (AZD217)] | 81.9 | 29.2 | 25.6 | 47.5 | 69.3 ± 10 | 54 | 43.8 ± 19 | 61.5 | 57.7 ± 16 | 70.1 | 50.84 ± 0.26 | 38.2 ± 7.5 | 68.3 ± 4.1
CCCCCCCCCCCCCCCCOP(=O)([O-])OCC[N+](C)(C)C [Miltefosine] | 89.6 | 101 | 85.8 | 92.6 | 98.9 ± 9.1 | 108 | 87.7 ± 30 | 107 | 33.2 ± 0.37 | 82.1 | 77.6 ± 9.7 | 38.2 ± 14 | 58.56 ± 0.43
CCOC(=O)c1c(CSc2ccccc2)n(C)c2cc(Br)c(O)c(CN(C)C)c12.Cl [Arbidol HCl] | 86.5 | 78.9 | 82.9 | 92.6 | 82.6 ± 33 | 87.3 | 58.6 ± 4.3 | 114 | 64.4 ± 11 | 92.3 | 35.7 ± 1.1 | 39.3 ± 9.1 | 85.2 ± 6.7
COC(=O)C1=C(C)NC(C)=C(C(=O)OC2CCCN(Cc3ccccc3)C2)C1c1cccc([N+](=O)[O-])c1.Cl (centres undefined) [Benidipine HCl] | 96.3 | 88.8 | 105 | 93.7 | 82.1 ± 16 | 68.3 | 27.9 ± 14 | 83.2 | 36.2 ± 7.7 | 87.5 | 51.4 ± 7.1 | 31.1 ± 6.1 | 64 ± 4.1
CCOC(=O)C1=C(COCCN)NC(C)=C(C(=O)OC)C1c1ccccc1Cl.O=S(=O)(O)c1ccccc1 (centres undefined) [Amlodipine Besylate] | 93.3 | 97.5 | 107 | 88.5 | 94.062 ± 0.027 | 115 | 63.8 ± 45 | 110 | 97.8 ± 2.3 | 102 | 50 ± 3.2 | 37 ± 1.7 | 81.2 ± 8.3
CCN(CC)CCCC(C)Nc1ccnc2cc(Cl)ccc12.O=P(O)(O)O.O=P(O)(O)O (centres undefined) [Chloroquine diphosphate] | 88.7 | 68.5 | 77.4 | 81.2 | 75.4 ± 4.4 | 93.1 | 95.5 ± 18 | 88.4 | 142 ± 20 | 102 | 72.7 ± 0.86 | 71.2 ± 17 | 74.46 ± 0.26
COc1nc2ccc(Br)cc2cc1[C@@H](c1ccccc1)[C@@](O)(CCN(C)C)c1cccc2ccccc12 [Bedaquiline fumarate] | 90.7 | 108 | 97.8 | 99.8 | 79.1 ± 18 | 75.7 | 64.5 ± 22 | 80.3 | 116.1 ± 1.1 | 87 | 42.6 ± 0.72 | 48.7 ± 2.1 | 70 ± 2.9
Cc1ccc(-n2[nH]c(C)c(NN=C3C=CC=C(c4cccc(C(=O)O)c4)C3=O)c2=O)cc1C [Eltrombopag] | 85.8 | 94.6 | 101 | 96.2 | 28.3 ± 15 | 94.9 | 20.5 ± 4.7 | 60.9 | 54.9 ± 3 | 125 | 57 ± 2.9 | 37.8 ± 14 | –
Cc1c(-c2ccc(O)cc2)n(Cc2ccc(OCCN3CCCCCC3)cc2)c2ccc(O)cc12.Cl [Bazedoxifene HCl] | 120 | 94.2 | 89.7 | 91.6 | 56.4 ± 32 | 41.6 | 21.6 ± 0.65 | 73.9 | 38 ± 6.1 | 114 | 45.6 ± 2.9 | 53.2 ± 6.3 | 83.1 ± 1.6
Br.Cc1ccc(Sc2ccccc2N2CCNCC2)c(C)c1 | 113 | 71.2 | 102 | 80.6 | 28 ± 3 | 44.4 | 17.5 ± 4 | 76.7 | 39.1 ± 6.4 | 35.3 | 23.6 ± 4.2 | 33.9 ± 14 | 26.9 ± 4.6
[O-]n1ccccc1=S.[O-]n1ccccc1=S.[Zn+2] [Zinc Pyrithione] | 52 | 67.2 | 70.2 | 65.3 | 16 ± 11 | 45.1 | 29.6 ± 26 | 24.8 | 144 ± 130 | 43.1 | 25.6 ± 1.7 | 33 ± 8.9 | 45.5 ± 4.8
COc1cc(C(=O)NS(=O)(=O)c2ccccc2C)ccc1Cc1cn(C)c2ccc(NC(=O)OC3CCCC3)cc12 [Zafirlukast] | 93.6 | 95.3 | 111 | 97.2 | 24.1 ± 0.82 | 87.8 | 22.3 ± 1.4 | 86.4 | 111 ± 2.8 | 106 | 78.7 ± 6.7 | 42.6 ± 1.2 | 116 ± 8.7
CN(C)CC=CC(=O)Nc1cc2c(Nc3ccc(F)c(Cl)c3)ncnc2cc1OC1CCOC1.O=C(O)C=CC(=O)O.O=C(O)C=CC(=O)O (centres undefined) [Afatinib dimaleate] | 85.2 | 32.7 | 57.8 | 56 | 35.3 ± 3 | 53.8 | 35.2 ± 4.2 | 32.5 | 32.4 ± 2.1 | 30.7 | 40.1 ± 7.4 | 41.1 ± 4.1 | 54.6 ± 7
CCOc1cc2ncc(C#N)c(Nc3ccc(OCc4ccccn4)c(Cl)c3)c2cc1NC(=O)C=CCN(C)C [Neratinib (HKI-272)] | 78.4 | 43.9 | 36.4 | 68.9 | 30.1 ± 7.1 | 38.1 | 27.8 ± 11 | 21.3 | 37.6 ± 1.3 | 38.7 | 23.2 ± 2.3 | 49.8 ± 12 | 96.1 ± 1.7
Cl.Clc1ccccc1CN1CCc2sccc2C1 [Ticlopidine HCl] | 99.4 | 97.4 | 99.6 | 91.9 | 56.5 ± 32 | 108 | 82 ± 2.9 | 91.6 | 108 ± 34 | 97.2 | 62.5 ± 2.4 | 82.5 ± 24 | 89.7 ± 5.6
COC(=O)C12CCC(C)(C)CC1C1C(=O)C=C3C4(C)C=C(C#N)C(=O)C(C)(C)C4CCC3(C)C1(C)CC2 (centres undefined) [Bardoxolone methyl] | 145 | 60.9 | 59.9 | 65.3 | 28.5 ± 3.9 | 33.9 | 23.1 ± 1.8 | 23.2 | 31.5 ± 3 | 30.4 | 24.6 ± 1 | 34.2 ± 5.5 | 26.8 ± 1.1
CN(C(=O)CN(CCO)CC(=O)N(C)C(C)(C)Cc1ccccc1)C(C)(C)Cc1ccccc1 [Oxethazaine] | 87.3 | 93.6 | 88.5 | 88.4 | 96.6 ± 4.3 | 55.9 | 69.4 ± 40 | 87.9 | 45.7 ± 12 | 83.1 | 39.3 ± 4.8 | 43.2 ± 9.4 | 96.4 ± 9.4
CCCSc1nc(NC2CC2c2ccc(F)c(F)c2)c2nnn(C3CC(OCCO)C(O)C3O)c2n1 (centres undefined) [Ticagrelor] | 97.8 | 91 | 89.7 | 75.5 | 41.1 ± 38 | 122 | 47.6 ± 30 | 80.5 | 46.1 ± 3.6 | 80 | 64.95 ± 0.47 | 41.2 ± 12 | 97.7 ± 5.2
CN(C)c1ccc(C(=C2C=CC(=[N+](C)C)C=C2)c2ccc(N(C)C)cc2)cc1.[Cl-] [Crystal Violet] | 74.7 | 61.1 | 51.2 | 40.8 | 28.8 ± 4.1 | 48.9 | 26.9 ± 4.8 | 28.1 | 24.73 ± 0.16 | 56.7 | 29.6 ± 3.3 | 46.7 ± 15 | 36.8 ± 2.2
CCN1CCN(Cc2ccc(Nc3ncc(F)c(-c4cc(F)c5nc(C)n(C(C)C)c5c4)n3)nc2)CC1.CS(=O)(=O)O | 83.9 | 46.7 | 130 | 52.6 | 87.8 ± 54 | 136 | 83 ± 14 | 135 | 71.6 ± 8.8 | 116 | 26.16 ± 0.13 | 30.4 ± 14 | 80.6 ± 5.5
C=C(c1ccc(C(=O)O)cc1)c1cc2c(cc1C)C(C)(C)CCC2(C)C [Bexarotene] | 106 | 107 | 91.9 | 142 | 60.2 ± 32 | 85.9 | 98.5 ± 3.8 | 100 | 54.3 ± 2.4 | 84.7 | 98 ± 14 | 44.8 ± 14 | 93.8 ± 4.4
CC(C)(C)c1ccc(C(O)CCCN2CCC(C(O)(c3ccccc3)c3ccccc3)CC2)cc1 (centres undefined) [Terfenadine] | 89 | 79.9 | 81.1 | 73.1 | 34.4 ± 5.2 | 38.1 | 30.4 ± 2.9 | 55.3 | 48.3 ± 4.8 | 45.8 | 35.1 ± 4 | 42 ± 2.8 | 29.6 ± 3.5
Cl.Fc1ccc(C2CCNCC2COc2ccc3c(c2)OCO3)cc1 (centres undefined) [Paroxetine HCl] | 91.6 | 79.7 | 100 | 87.4 | 63.7 ± 19 | 128 | 90.3 ± 17 | 74.8 | 120 ± 6.4 | 77.4 | 38.6 ± 4.8 | 43 ± 7.7 | 80.71 ± 0.29
Cl.OC(CNCC(O)C1CCc2cc(F)ccc2O1)C1CCc2cc(F)ccc2O1 (centres undefined) [Nebivolol] | 91.1 | 92.3 | 91.5 | 103 | 75.3 ± 2.5 | 87.2 | 86.8 ± 8.1 | 87.2 | 94.2 ± 18 | 64.9 | 38.43 ± 0.34 | 40.5 ± 9.2 | 81 ± 2.3
CC(C)(C)c1ccc(C(=O)CCCN2CCC(OC(c3ccccc3)c3ccccc3)CC2)cc1 [Ebastine] | 94.4 | 87.5 | 107 | 83.4 | 83.8 ± 57 | 70.2 | 53.2 ± 39 | 81.2 | 31.9 ± 3.6 | 77.5 | 52.1 ± 4.6 | 52.3 ± 7.3 | 78.2 ± 9.7
Cc1cn(-c2cc(NC(=O)c3ccc(C)c(Nc4nccc(-c5cccnc5)n4)c3)cc(C(F)(F)F)c2)cn1 [Nilotinib(AMN-107)] | 78.2 | 77.5 | 88 | 75.3 | 105 ± 61 | 79.8 | 90.1 ± 21 | 76.6 | 91.3 ± 13 | 92.1 | 47.83 ± 0.22 | 69.1 ± 7.7 | 75 ± 2.3
CCCCCCCCCCCC1=C(O)C(=O)C=C(O)C1=O [Embelin] | 92.8 | 86.8 | 93.5 | 85.6 | 75.6 ± 18 | 97.1 | 22.8 ± 1.3 | 54.1 | 86.3 ± 2.1 | 92.7 | 72.3 ± 5.4 | 77.1 ± 2.9 | 70.1 ± 13
O=C(O)CO.[NH2-].[NH2-].[Pt+2] [Nedaplatin] | 85.1 | 103 | 105 | 79.4 | 52.5 ± 16 | 89 | 87.8 ± 5.8 | 96.8 | 97 ± 12 | 51.1 | 33.06 ± 0.081 | 56.2 ± 5.7 | 66 ± 3.2
CN(C)CC=CC(=O)Nc1cc2c(Nc3ccc(F)c(Cl)c3)ncnc2cc1OC1CCOC1 (centres undefined) [Afatinib (BIBW2992)] | 71.3 | 27.2 | 50.9 | 49.6 | 25.61 ± 0.24 | 47.7 | 15.1 ± 1.8 | 73.5 | 43.4 ± 1.5 | 55.4 | 18.7 ± 0.37 | 34.6 ± 2.6 | 44.3 ± 6.3
CCC(=C(c1ccccc1)c1ccc(OCCN(C)C)cc1)c1ccccc1.O=C(O)CC(O)(CC(=O)O)C(=O)O [Tamoxifen Citrate] | 111 | 101 | 86.2 | 99.9 | 74 ± 57 | 78.8 | 28.1 ± 6 | 96.5 | 37.6 ± 3.9 | 59.7 | 34.5 ± 0.98 | 42.4 ± 7.6 | 104 ± 7.1
